Holding throughout (test): DAPPL (digital affinity profiling via proximity ligation, sequencing); 10 mM Tris-HCl pH 7.5, 50 mM NaCl, 1 mM DTT, 4% glycerol, room temperature, 30 min; GST-TFs on glutathione beads, 16-mer random dsDNA library, 0.1% formaldehyde crosslink after washing; high values mean tight binding
What all share (details): protein: recombinant; tags: N-terminal GST; dsDNA, one strand shown

One assay addresses T1, FLI1 (Homo sapiens, UniProt Q01543 1-452).
T1 sequence: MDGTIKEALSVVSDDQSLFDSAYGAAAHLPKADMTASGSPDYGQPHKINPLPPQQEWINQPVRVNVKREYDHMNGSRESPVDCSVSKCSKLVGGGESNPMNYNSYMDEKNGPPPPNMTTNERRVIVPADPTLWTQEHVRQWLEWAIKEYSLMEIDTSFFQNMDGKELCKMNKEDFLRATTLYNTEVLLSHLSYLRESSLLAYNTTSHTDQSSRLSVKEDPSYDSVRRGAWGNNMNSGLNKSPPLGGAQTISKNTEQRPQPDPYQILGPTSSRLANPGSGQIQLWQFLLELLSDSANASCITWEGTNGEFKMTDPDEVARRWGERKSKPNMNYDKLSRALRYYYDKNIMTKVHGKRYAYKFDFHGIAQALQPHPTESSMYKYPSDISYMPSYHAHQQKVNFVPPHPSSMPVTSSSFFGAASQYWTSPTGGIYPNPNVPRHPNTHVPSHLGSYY
In short, it runs like this:
(§1)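 After expression in yeast as GST fusions, human transcription factors were bound to glutathione beads, DNA-barcoded and mixed with a tag-only sample. The pools were incubated with 200 nmole of a 16-mer random double-stranded DNA library in Tris/NaCl/DTT/glycerol buffer (30 min, room temperature), washed and crosslinked with 0.1% formaldehyde. Proximity ligation with BsaI/T4 ligase ran for 1 h at 37 °C, before PCR amplification and sequencing on an Illumina NextSeq500. Binding signal is a hexamer's read frequency for a factor divided by its frequency for the tag-only sample.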

The target in another assay is T2, ELK1 (Homo sapiens, UniProt P19419 1-428).
T2 sequence: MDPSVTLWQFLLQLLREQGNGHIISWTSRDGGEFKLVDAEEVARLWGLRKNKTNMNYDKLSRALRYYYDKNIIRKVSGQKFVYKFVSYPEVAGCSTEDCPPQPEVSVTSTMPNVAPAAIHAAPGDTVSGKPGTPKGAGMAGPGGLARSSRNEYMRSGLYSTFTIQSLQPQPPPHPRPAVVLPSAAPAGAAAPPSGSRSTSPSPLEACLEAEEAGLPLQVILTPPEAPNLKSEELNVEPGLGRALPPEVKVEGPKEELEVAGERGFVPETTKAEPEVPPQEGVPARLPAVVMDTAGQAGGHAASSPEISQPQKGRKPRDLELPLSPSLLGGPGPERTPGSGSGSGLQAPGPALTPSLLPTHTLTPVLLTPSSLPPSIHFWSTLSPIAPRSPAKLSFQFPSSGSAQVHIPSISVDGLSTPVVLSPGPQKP
In short, it runs like this:
as §1

Another assay deals with T3, GABPA (Homo sapiens, UniProt Q06546 1-454).
T3 sequence: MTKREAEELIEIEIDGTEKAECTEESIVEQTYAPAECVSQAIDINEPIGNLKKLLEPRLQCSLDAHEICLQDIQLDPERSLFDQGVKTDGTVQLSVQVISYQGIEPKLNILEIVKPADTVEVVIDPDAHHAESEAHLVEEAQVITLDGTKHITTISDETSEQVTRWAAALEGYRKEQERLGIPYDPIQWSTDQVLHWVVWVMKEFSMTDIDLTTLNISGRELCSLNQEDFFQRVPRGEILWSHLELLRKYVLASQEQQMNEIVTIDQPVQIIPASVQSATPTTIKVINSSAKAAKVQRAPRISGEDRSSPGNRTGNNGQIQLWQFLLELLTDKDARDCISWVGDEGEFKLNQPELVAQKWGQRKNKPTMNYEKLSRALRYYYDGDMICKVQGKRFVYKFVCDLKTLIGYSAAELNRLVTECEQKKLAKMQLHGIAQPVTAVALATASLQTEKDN
A digest of the protocol:
as §1

The target of a further assay is T4, ERG (Homo sapiens, UniProt P11308 1-479).
T4 sequence: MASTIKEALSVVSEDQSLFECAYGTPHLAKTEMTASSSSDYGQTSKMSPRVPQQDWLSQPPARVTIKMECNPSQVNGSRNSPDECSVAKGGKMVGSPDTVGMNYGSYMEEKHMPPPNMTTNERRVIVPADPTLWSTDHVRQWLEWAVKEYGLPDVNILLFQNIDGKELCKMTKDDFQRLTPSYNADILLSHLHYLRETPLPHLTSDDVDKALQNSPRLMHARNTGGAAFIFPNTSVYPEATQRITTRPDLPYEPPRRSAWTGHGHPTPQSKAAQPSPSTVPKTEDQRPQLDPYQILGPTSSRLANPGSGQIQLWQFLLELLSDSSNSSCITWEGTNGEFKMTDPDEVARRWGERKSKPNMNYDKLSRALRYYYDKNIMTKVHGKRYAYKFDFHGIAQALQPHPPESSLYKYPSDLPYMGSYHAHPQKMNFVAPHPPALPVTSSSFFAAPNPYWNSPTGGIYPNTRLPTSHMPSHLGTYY
A digest of the protocol:
as §1

For another assay, the target named is ELF1 (Homo sapiens, UniProt P32519 1-619). In short, it runs like this:
as §1

Another assay has as its target T5, EHF (Homo sapiens, UniProt Q9NZC4 1-300).
T5 sequence: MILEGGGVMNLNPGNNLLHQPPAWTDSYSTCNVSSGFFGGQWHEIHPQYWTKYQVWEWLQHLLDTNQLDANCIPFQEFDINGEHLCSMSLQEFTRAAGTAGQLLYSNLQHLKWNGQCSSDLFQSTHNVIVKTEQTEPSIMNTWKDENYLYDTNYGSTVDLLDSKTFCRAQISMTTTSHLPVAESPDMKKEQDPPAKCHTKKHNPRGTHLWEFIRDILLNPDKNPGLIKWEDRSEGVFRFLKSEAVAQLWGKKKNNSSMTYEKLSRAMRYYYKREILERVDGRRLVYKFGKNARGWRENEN
A digest of the protocol: as §1

A further assay deals with SPI1 (Homo sapiens, UniProt P17947 1-270). In short, it runs like this:
as §1

In the next assay the target is SPIB (Homo sapiens, UniProt Q01892 1-262). In short, it runs like this: as §1
Chain of SPIB (Q01892 whole entry): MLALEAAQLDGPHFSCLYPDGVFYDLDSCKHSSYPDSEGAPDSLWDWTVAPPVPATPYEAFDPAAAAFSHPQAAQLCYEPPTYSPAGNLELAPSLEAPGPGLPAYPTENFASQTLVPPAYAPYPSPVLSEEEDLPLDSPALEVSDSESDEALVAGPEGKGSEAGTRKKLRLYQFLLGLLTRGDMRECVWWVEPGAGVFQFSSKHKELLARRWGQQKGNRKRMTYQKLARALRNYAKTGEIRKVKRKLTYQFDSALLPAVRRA
The target in the next assay is T6, FEV (Homo sapiens, UniProt Q99581 1-238).
T6 sequence: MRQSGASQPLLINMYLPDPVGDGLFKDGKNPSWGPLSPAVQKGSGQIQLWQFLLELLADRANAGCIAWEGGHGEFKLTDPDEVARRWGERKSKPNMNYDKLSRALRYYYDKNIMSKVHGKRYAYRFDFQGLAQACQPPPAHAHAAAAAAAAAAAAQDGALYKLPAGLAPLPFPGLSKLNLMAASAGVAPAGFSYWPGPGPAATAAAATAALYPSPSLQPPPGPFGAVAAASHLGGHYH
A digest of the protocol:
as §1

A further assay has as its target ETV5 (Homo sapiens, UniProt P41161 1-510). In short, it runs like this:
as §1

The target of the next assay is T7, SPIC (Homo sapiens, UniProt Q8N5J4 1-248).
T7 sequence: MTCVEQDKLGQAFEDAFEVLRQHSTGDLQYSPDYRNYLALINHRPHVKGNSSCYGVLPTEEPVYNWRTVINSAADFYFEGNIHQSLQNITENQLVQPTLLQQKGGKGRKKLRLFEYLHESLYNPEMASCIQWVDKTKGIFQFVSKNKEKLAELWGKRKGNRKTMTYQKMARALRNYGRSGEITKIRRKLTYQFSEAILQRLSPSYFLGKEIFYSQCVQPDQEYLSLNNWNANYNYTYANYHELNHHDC
In short, it runs like this:
as §1

The target in the next assay is ELF4 (Homo sapiens, UniProt Q99607 1-663). A digest of the protocol: as §1
Chain of ELF4 (Q99607 whole entry): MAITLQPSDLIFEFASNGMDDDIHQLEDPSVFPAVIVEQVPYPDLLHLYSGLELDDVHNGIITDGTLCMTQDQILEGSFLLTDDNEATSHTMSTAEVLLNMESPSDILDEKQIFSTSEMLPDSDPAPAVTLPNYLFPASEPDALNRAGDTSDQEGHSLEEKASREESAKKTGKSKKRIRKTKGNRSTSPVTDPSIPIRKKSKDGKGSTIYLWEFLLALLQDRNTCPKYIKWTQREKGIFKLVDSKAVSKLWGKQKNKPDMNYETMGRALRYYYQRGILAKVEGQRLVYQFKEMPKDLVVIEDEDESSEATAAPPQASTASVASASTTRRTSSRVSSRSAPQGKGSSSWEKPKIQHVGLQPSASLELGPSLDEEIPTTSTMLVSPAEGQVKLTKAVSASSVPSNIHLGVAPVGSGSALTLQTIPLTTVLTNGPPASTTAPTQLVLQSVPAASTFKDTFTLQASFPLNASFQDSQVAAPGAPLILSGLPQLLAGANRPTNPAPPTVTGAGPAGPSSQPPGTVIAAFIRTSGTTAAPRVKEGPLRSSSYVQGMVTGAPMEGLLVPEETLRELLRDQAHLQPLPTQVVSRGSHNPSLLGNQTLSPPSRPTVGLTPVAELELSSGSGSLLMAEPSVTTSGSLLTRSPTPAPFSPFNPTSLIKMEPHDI
A further assay has as its target ETV1 (Homo sapiens, UniProt P50549 1-477). In short, it runs like this:
as §1

For a further assay, the target named is T8, ERF (Homo sapiens, UniProt P50548 1-548).
T8 sequence: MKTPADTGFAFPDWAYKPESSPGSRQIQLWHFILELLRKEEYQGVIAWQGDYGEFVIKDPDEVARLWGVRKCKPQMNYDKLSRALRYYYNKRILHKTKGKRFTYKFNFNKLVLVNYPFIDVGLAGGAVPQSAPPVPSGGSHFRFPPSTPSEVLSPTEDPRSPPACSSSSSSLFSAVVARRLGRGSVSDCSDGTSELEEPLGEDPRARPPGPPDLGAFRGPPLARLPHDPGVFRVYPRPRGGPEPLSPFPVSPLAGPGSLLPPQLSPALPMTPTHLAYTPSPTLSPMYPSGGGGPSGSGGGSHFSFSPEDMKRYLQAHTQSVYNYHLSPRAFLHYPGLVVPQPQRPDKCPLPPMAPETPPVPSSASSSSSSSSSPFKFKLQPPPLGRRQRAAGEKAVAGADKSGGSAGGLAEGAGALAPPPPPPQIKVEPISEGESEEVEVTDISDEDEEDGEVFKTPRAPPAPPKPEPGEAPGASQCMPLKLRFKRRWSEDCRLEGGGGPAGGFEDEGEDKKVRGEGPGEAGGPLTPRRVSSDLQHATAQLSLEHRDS
In short, it runs like this:
as §1

For another assay, the target named is T9, ETV3L (Homo sapiens, UniProt Q6ZN32 1-361).
T9 sequence: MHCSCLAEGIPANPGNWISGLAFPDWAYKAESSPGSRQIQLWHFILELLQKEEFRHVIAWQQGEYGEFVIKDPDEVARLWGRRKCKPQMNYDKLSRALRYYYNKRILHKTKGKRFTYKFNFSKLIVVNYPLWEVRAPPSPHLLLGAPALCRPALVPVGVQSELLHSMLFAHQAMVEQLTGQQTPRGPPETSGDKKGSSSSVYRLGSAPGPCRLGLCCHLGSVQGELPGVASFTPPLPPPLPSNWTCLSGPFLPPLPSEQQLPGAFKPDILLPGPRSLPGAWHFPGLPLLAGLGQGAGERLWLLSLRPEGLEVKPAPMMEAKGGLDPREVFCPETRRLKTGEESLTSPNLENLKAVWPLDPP
A digest of the protocol:
as §1

Another assay has as its target T10, ETS2 (Homo sapiens, UniProt P15036 1-469).
T10 sequence: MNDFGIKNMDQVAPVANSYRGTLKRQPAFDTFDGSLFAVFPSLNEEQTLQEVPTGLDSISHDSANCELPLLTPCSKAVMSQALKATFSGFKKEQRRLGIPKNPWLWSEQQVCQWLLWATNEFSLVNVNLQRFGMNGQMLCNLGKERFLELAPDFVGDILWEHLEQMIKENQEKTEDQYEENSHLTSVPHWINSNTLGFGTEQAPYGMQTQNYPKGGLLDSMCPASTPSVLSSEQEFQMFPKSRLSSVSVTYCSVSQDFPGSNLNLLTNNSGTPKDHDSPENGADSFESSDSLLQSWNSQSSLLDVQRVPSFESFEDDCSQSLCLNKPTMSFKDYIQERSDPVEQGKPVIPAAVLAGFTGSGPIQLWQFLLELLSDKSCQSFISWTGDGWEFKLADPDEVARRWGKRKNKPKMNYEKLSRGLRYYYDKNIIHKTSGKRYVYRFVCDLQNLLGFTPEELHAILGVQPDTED
In short, it runs like this:
as §1

Another assay concerns the target T11, ETV3 (Homo sapiens, UniProt P41162-2 1-143).
T11 sequence: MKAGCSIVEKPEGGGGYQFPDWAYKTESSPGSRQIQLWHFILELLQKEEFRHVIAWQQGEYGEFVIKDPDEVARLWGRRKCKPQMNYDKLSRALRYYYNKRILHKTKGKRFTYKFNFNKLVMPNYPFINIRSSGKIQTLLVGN
A digest of the protocol: as §1

The next assay deals with ETV6 (Homo sapiens, UniProt P41212 1-452). In short, it runs like this:
as §1

These results are taken from paper PMC7862700, “An all-to-all approach to the identification of sequence-specific readers for epigenetic DNA modifications on cytosine”.

Chain of ETV1 (P50549 whole entry): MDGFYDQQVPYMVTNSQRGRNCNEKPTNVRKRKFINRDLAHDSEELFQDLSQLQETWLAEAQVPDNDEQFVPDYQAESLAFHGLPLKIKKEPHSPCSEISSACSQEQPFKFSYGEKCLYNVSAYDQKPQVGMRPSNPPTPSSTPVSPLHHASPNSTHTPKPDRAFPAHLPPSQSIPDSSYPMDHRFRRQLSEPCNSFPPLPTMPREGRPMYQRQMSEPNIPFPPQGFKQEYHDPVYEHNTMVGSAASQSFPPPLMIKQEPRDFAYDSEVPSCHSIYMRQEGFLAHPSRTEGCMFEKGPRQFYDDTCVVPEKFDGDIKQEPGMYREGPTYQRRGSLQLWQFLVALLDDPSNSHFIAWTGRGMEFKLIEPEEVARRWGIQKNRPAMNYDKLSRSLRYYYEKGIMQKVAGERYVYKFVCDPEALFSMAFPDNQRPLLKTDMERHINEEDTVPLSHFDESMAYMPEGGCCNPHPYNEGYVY
Chain of ELF1 (P32519 whole entry): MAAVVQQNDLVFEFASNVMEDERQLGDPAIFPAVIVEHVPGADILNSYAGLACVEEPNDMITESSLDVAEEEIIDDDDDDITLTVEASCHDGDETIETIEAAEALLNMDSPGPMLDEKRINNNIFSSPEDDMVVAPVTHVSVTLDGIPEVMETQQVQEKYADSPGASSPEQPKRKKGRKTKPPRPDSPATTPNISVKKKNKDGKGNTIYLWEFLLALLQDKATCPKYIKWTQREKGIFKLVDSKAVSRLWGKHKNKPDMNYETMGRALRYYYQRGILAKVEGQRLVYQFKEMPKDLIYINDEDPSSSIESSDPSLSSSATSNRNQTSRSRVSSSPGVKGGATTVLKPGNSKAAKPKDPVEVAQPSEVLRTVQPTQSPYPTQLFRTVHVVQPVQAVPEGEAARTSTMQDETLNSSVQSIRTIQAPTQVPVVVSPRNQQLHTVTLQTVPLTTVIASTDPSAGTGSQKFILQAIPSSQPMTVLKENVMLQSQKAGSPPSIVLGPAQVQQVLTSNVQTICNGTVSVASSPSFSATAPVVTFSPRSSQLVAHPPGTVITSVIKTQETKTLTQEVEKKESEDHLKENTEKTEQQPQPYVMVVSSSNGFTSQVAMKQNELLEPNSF
Chain of ETV6 (P41212 whole entry): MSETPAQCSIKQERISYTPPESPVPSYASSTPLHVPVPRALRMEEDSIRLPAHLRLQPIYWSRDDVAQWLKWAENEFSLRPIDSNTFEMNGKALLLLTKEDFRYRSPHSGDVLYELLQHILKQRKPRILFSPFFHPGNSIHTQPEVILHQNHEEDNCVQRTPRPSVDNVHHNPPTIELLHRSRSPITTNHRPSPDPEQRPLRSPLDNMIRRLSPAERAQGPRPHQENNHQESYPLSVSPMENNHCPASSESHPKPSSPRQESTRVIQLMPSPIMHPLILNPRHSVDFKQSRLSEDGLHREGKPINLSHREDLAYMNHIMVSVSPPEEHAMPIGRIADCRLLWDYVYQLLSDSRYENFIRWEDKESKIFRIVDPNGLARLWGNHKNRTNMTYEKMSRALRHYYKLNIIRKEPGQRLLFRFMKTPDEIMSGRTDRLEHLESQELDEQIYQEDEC
Chain of ETV5 (P41161 whole entry): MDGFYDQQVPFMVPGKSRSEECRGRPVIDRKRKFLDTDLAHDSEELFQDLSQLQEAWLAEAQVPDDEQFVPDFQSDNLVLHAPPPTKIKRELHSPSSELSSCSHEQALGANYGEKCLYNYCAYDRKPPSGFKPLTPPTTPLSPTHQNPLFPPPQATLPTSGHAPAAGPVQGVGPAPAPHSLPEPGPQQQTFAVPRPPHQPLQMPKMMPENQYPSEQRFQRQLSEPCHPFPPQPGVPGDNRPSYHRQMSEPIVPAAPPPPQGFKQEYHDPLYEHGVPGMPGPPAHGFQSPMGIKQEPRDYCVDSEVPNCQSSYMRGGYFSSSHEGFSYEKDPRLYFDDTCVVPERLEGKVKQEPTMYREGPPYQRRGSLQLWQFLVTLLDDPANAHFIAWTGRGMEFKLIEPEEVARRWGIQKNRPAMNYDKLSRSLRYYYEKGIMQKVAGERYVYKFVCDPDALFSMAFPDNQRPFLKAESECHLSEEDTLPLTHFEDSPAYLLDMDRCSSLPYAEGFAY

Consider TGGACC, for which the binding signal in the assay with FLI1 is 1.11 fold enrichment (6-mer frequency, TF over GST control); with ELK1, 1.03 fold enrichment (6-mer frequency, TF over GST control); in the assay with GABPA, 1.09 fold enrichment (6-mer frequency, TF over GST control); in the assay with ERG, 1.04 fold enrichment (6-mer frequency, TF over GST control); with ELF1, 1.06 fold enrichment (6-mer frequency, TF over GST control); in the assay with EHF, 1.1 fold enrichment (6-mer frequency, TF over GST control). Moreover, the binding signal in the assay with SPI1 is 1.1 fold enrichment (6-mer frequency, TF over GST control); in the assay with SPIB, 1.02 fold enrichment (6-mer frequency, TF over GST control); with FEV, 1.17 fold enrichment (6-mer frequency, TF over GST control); with ETV5 it was 1.05 fold enrichment (6-mer frequency, TF over GST control); with SPIC, 1.16 fold enrichment (6-mer frequency, TF over GST control); with ELF4, 1.06 fold enrichment (6-mer frequency, TF over GST control). Besides, the binding signal with ETV1 is 1.08 fold enrichment (6-mer frequency, TF over GST control); with ERF, 1.11 fold enrichment (6-mer frequency, TF over GST control); with ETV3L it was 1.13 fold enrichment (6-mer frequency, TF over GST control); with ETS2 it was 1.04 fold enrichment (6-mer frequency, TF over GST control); with ETV3, 1.04 fold enrichment (6-mer frequency, TF over GST control); in the assay with ETV6 it was 1.08 fold enrichment (6-mer frequency, TF over GST control).
